This note sets out measurements from PubChem BioAssay AID652104 (National Center for Advancing Translational Sciences (NCATS), 2013).

Hit rate of the full screen: of about 410,000 compounds, about 7,200 (1.8%) were called active. A call without a number means that no potency is given here. Another 7% or so got no clear call; they are omitted. Only a selection was taken, and actives are over-represented in it overall. A number with no mark means an inactive call. Calls follow the shape of the dose curve; as a rule, active = well fitted activation curve with a large enough effect; inconclusive = small, poorly fitted or top-dose-only effect, or another doubt; inactive = no such curve, though single readings can be large or run the other way.
Potency is read from the fitted curve at half-maximal effect.

The nature of the test: qHTS of TDP-43 Inhibitors. Also: nearly all actives have a fitted effect of over 50% in size. Conditions: TDP-43 expressing yeast growth rescue, BacTiter-Glo, 24 h; series mostly up to 46.1 µM. An excerpt: The goal of this project is to identify new chemical probes capable of reversing the toxicity associated with TDP-43 which is associated with frontotemporal lobar degeneration and amyotrophic lateral sclerosis. These compounds will provide a complementary approach to deciphering the tangled mechanisms of toxicity and protection that we have uncovered through genome-wide genetic screens and are beginning to uncover in a large-scale proteomics analysis with mass spectroscopy.
To this end, a miniaturized assay was developed to be screened against the Molecular Libraries Small Molecule Repository (MLSMR) to discover TDP-43 inhibitors. Please note that in the set-up this yeast-based assay compounds that inhibit as TDP-43, have a read-out as activators.
NIH Chemical Genomics Center [NCGC]
NIH Molecular Libraries Probe Centers Network [MLPCN]
Assay Submitter (PI): Susan Lindquist, Whitehead Institute/MIT
Dispense 2.5 microL yeast galactose medium per 1536-well plate, pin compound, dispense 2.5 microL TDP-43 expressing yeast in galactose medium at OD600=0.02 (pregrown in raffinose medium to mid-log phase) per well, incubate for 24 hr at 30 deg C, and cell growth will be measured using 5 microL of Bactiter/Glo reagent to entire plate and read using Luminescence Protocol in ViewLux.
(qHTS replaces the single test concentration by a dilution series.)
`COc1ccccc1CNC(=O)Cn1nc(C)c2nn(-c3ccc(Cl)cc3)c(C)c2c1=O`: the Potency entry was “inactive”.

For `Cc1cc2nc(C(F)(F)F)cc(-c3cccs3)n2n1`, the Potency result was “inactive”.

Turning to `CC(CNC(=O)c1nnc(Cc2cccc(F)c2)o1)c1ccccc1` (stereo not given), the Potency is 15.8 µM (active).

Take `Cc1sc2ncnc(N3CCC(C(=O)Nc4ccc(F)cc4Cl)CC3)c2c1C`: the Potency is 15.8 µM (active).

For the compound `O=C(NC1CC(=O)N(c2ccc(F)cc2)C1)c1ccc(S(=O)(=O)N2CCCC2)cc1` (stereo not given), the Potency entry is “inactive”.

Consider `O=C(c1ccccc1)c1ccc(OC(=O)N2CCCC2)cc1`, for which the Potency was 11.2 µM (active).

Turning to `COc1ccc(C2CC(=O)n3c(nc4ccccc43)S2)cc1OC` (stereo not given), the Potency entry was “inactive”.

On to `COc1ccc(CCNC(=O)c2ccc3c(c2)sc2nc(-c4ccc(C)cc4)cn23)cc1OC`, for which the Potency entry was “inactive”.

With `COc1ccc(Cl)cc1C(=O)OCC(=O)NCc1cccs1`, the Potency result was “inactive”.

With `Cc1nnc(SCC(=O)NCc2ccccc2Cl)c2nn(-c3ccccc3)c(C)c12`, the Potency result is “inactive”.

`COC(=O)c1cc(NC(=O)CCS(=O)(=O)c2cc(Br)cc3c2N(C(=O)C2CC2)CC3)cc(C(=O)OC)c1`: the Potency result is “inactive”.

Turning to `COc1ccc(NC(=O)C(c2ccccc2)N2Cc3ccccc3C2=O)cc1` (stereo not given), the growth rescue (activation) is 0% [at 9.22 µM].

With `COc1ccc(C)cc1-n1c(-c2ccc(C)cc2)cc2c1CC(C)(C)CC2=O`, the Potency result is “inactive”.

As for `COc1ccc(-c2csc(-c3cccs3)n2)cc1OC`, the Potency was 11.2 µM (active).

For `Cc1coc(C)c1C(=O)CC1(O)C(=O)N(C)c2ccc(Cl)cc21` (stereo not given), the Potency result was “inactive”.

Turning to `Cc1ccccc1S(=O)(=O)NC(=O)C1(C)CCN1C(=O)Cc1ccc(Cl)cc1Cl` (stereo not given), the Potency entry is “inactive”.

With `Cc1cccn2c(=O)c(C(=O)NC(C)c3ccccc3)cnc12` (stereo not given), the Potency result was “inactive”.

Consider `Brc1cccc(-c2nnn3c2nc(NC2CCCCC2)c2ccccc23)c1`, for which the Potency entry is “inactive”.

For the compound `Cn1c(SCC(=O)NC2CCCCC2)nnc1-c1cc2ccccc2o1`, the Potency entry is “inactive”.

With `CC1CCN(c2ccc(S(=O)(=O)Nc3cc(C(=O)O)cc(C(=O)O)c3)cc2[N+](=O)[O-])CC1`, the Potency result is “inactive”.

Regarding `COc1ccc(CNC(=O)c2cc3c(-c4ccccc4F)nn(C)c3s2)c(OC)c1`, the Potency entry is “inactive”.

`O=C(NCc1ccc(Cl)cc1)C1CCN(S(=O)(=O)c2cccs2)CC1`: the Potency entry is “inactive”.

For the compound `Cc1cccc(N2CCN(C(=O)c3ccc4c(c3)CCN4S(=O)(=O)c3ccccc3)CC2)c1C`, the Potency entry was “inactive”.

For the compound `CCOC(=O)c1c(S(=O)(=O)N2CCCC(C(=O)NCc3cccc(C)c3)C2)c(C)n(C)c1C` (stereo not given), the Potency result is “inactive”.

For `COc1ccccc1N1CCN(C(CNC(=O)C(=O)NCc2ccc(C)cc2)c2cccnc2)CC1` (stereo not given), the Potency entry is “inactive”.

For the compound `Cc1ccc2nc(-c3ccc(O)cc3)c(Nc3ccc4c(c3)OCO4)n2c1`, the Potency result is “inactive”.

As for `O=C(COc1ccc(F)cc1Br)NCC1COc2ccccc2O1` (stereo not given), the Potency is 22.4 µM (active).

Regarding `Cc1cccc(Cn2c(=O)n(CCC(=O)NCCc3ccc(Cl)cc3)c(=O)c3sccc32)c1`, the Potency result is “inactive”.

Turning to `CCOc1cc2[nH]c(=O)n(Cc3ccc(C(=O)NCCN(CC)CC)cc3)c(=O)c2cc1OCC`, the growth rescue (activation) is 25.5% [at 9.22 µM].

`COc1ccc(NC(=O)N2CCCC(c3nc(-c4ccc(F)cc4)no3)C2)cc1` (stereo not given): the Potency result was “inactive”.

On to `CCC(=O)Nc1ccc2nc(SCC(=O)N3CCc4ccccc43)sc2c1`, for which the Potency result was “inactive”.

Take `Cc1ccsc1CN(C(=O)c1oc2ccc(Br)cc2c1C)C1CCS(=O)(=O)C1` (stereo not given): the Potency result is “inactive”.

Take `CCOc1ccc(/C=C(\C#N)c2nc3ccccc3c(=O)[nH]2)cc1OC`: the Potency entry is “inactive”.

For `CCc1cnc2c(c1SCC(=O)c1ccccc1)c(=O)n(C)c(=O)n2C`, the Potency result was “inactive”.

Turning to `O=C(Nc1ccccc1Br)c1cc(CN2CCCC2)on1`, the Potency result was “inactive”.

As to `CC(=O)c1ccc(NC(=O)CCc2nc(-c3ccc(C)cc3)no2)cc1`, the Potency result is “inactive”.

With `COc1cc(OC)c(OC)cc1CN1CCN(C(=O)c2cccc3ccccc23)CC1`, the Potency entry is “inactive”.

Take `CCOC(=O)N1CCC(NC(=O)c2cnn(-c3cccc(C)c3)c2C2CCN(C(=O)OC(C)(C)C)CC2)CC1`: the Potency entry is “inactive”.

On to `CCn1c(C(=O)Nc2cc(Cl)ccc2C)cc2sc(Cl)cc21`, for which the Potency result was “inactive”.

For `CCC(=O)N1CCc2cc(CNC(=O)Nc3ccccc3Cl)ccc21`, the Potency entry was “inactive”.

As to `CCOC(=O)c1ccc(NC(=O)c2ncn(-c3ccccc3)n2)cc1`, the Potency result was “inactive”.

On to `Cc1c(Cl)cccc1NC(=O)Cn1cc(C(=O)c2cccs2)c2ccccc21`, for which the Potency entry was “inactive”.

As to `COc1ccc(CC(=O)Nc2ccc(-c3nc4ccccc4s3)c(C)c2)cc1`, the Potency result is “inactive”.

Regarding `Fc1ccc2nc(Nc3nc4c(s3)CCCC4)sc2c1`, the Potency is 2.24 µM (active).

For `Cc1cccc(NC(=O)c2nc(S(=O)(=O)Cc3ccccc3)ncc2Cl)c1`, the Potency is 7.08 µM (active).

With `O=C(NCCc1ccccc1)C(=O)NCC(c1ccco1)S(=O)(=O)c1ccccc1` (stereo not given), the Potency entry is “inactive”.

Turning to `COC(=O)c1ccc(-c2nc3cc(NC(C)=O)ccc3o2)cc1`, the Potency result is “inactive”.

As for `CN1c2ccc(C=O)c3c(C=O)ccc(c23)N(C)C1(C)C`, the Potency result is “inactive”.

With `C=Cc1ccc(Cn2c(C(=O)O)c(CNC3CCCC3)c3ccc(C)cc32)cc1`, the Potency entry was “inactive”.

For `CC(C)CC(=O)N/C(N)=N/c1nc2ccccc2s1`, the Potency was 15.8 µM (active).

Turning to `CCOC(=O)c1ccc(N2C(=O)CC(N(C)Cc3ccccc3)C2=O)cc1` (stereo not given), the Potency is 2.82 µM (active).

As for `Cn1cc(S(=O)(=O)Nc2ccc(Cl)cc2Cl)c(=O)n(C)c1=O`, the Potency result is “inactive”.

For `CCOc1ccc(NC(=O)CSc2nncn2C)cc1`, the Potency result was “inactive”.

In the case of `Cc1ccc(Cl)cc1N1CCN(C(=O)C2CCC(CNS(=O)(=O)c3cccs3)CC2)CC1` (stereo not given), the Potency result is “inactive”.

As for `CCc1ccccc1NC(=O)c1cc(-c2ccc3c(c2)OCO3)on1`, the Potency result was “inactive”.

As for `COC(=O)CNC(c1ccccc1Cl)c1cc(Br)ccc1NC(=O)CCN1CCOCC1` (stereo not given), the Potency is 17.8 µM (active).

As for `Cn1c(=O)c2c(ncn2CC(=O)Nc2cccc(C(F)(F)F)c2)n(C)c1=O`, the Potency result was “inactive”.

For the compound `Cc1cccc(C(=O)N2CCc3cc(CNC(=O)Cc4ccc(F)cc4)ccc32)c1`, the Potency result was “inactive”.

With `O=C1N(Cc2ccccc2)c2ccc(Cl)cc2C1(O)c1c[nH]c2ccccc12` (stereo not given), the Potency entry is “inactive”.

For the compound `Cc1ccc(SCC(=O)Nc2ccc3oc(-c4ccccc4C)nc3c2)cc1`, the Potency entry was “inactive”.

Consider `Cc1ccc(NC(=O)COc2coc(CN3CCc4ccccc4C3)cc2=O)cc1Cl`, for which the Potency result is “inactive”.

Take `Cc1ccc2cccc(NC(=O)c3ccc(OC(C)C)cc3)c2n1`: the Potency was 11.2 µM (active).

As to `O=C(CCc1nc(CN2CCN(S(=O)(=O)c3ccc(F)cc3)CC2)no1)N1CCCCC1`, the Potency entry is “inactive”.

Take `CCCc1c(C(=O)O)cnn1-c1ccc(Cl)cc1`: the Potency is 20 µM (active).

Turning to `Cc1nc(C)c(-c2csc(NCCc3ccccc3)n2)s1`, the Potency is 15.8 µM (active).

`O=C(Nc1ccc2oc(-c3ccc(O)c(Br)c3)nc2c1)c1cc2ccccc2o1`: the Potency result is “inactive”.

On to `Cc1ccccc1OCc1ccc(-c2nc(C#N)c(N3CCCCC3)o2)o1`, for which the Potency result is “inactive”.

On to `N/C(=N\OC(=O)CCn1cccc(C(F)(F)F)c1=O)c1ccc(OC(F)(F)F)cc1`, for which the Potency result was “inactive”.

For the compound `CC(C)(C)OC(=O)N1CCC(c2c(C(=O)N3CCc4ccccc4C3)cnn2-c2ccc(F)cc2)CC1`, the Potency entry is “inactive”.

Regarding `Cc1ccc(CNS(=O)(=O)c2ccc3c(c2)N(C)CCO3)cc1`, the Potency is 15.8 µM (active).

For the compound `COc1ccc2c(c1)C(c1cccs1)=NNC(c1cccnc1)=N2`, the growth rescue (activation) is -15% [at 9.22 µM].

As for `COc1cccc(N2CCN(C(=O)CCCCCn3c(=O)[nH]c4ccccc4c3=O)CC2)c1`, the Potency entry is “inactive”.

Consider `COCCNc1ncnc2c1c(-c1ccccc1)cn2-c1ccc(C)c(Cl)c1`, for which the Potency was 12.6 µM (active).

As to `CC(=O)NNC(=O)c1csc(Cc2c(Cl)sc3ccc(Cl)cc23)n1`, the Potency entry is “inactive”.

As for `O=C(NC1CC(=O)N(c2ccc(F)cc2)C1)c1cccs1` (stereo not given), the Potency result was “inactive”.

On to `Cc1cccc(NC(=O)Cn2c(=O)n(CCC(C)C)c(=O)c3cccnc32)c1`, for which the Potency result is “inactive”.

As to `Oc1ccc(-c2[nH]ncc2-c2nc3ccccc3s2)c(O)c1`, the Potency result was “inactive”.

Regarding `NC(=O)Nc1ccc(C(=O)OCC(=O)NC2CCCc3ccccc32)cc1` (stereo not given), the Potency entry is “inactive”.

Consider `CCOC(=O)c1ccc(NC(=O)c2c(NCc3cccs3)sc3c2CCCC3)cc1`, for which the Potency result was “inactive”.

For `Cc1ccc2c(=O)cc(C(=O)Nc3sc4c(c3C(=O)NCc3cccnc3)CCCC4)oc2c1`, the Potency result is “inactive”.

With `O=C(COc1ccc(Cl)cc1)Nc1ccc(-c2nc3cc(Cl)ccc3o2)c(O)c1`, the Potency result was “inactive”.

As to `CCOc1ccccc1NC(=O)Cn1c(=O)n(Cc2ccccc2)c(=O)c2c(C)c(C(=O)N(C)C)sc21`, the Potency result was “inactive”.

Consider `O=C(COc1ccc(Cl)cc1)N(Cc1ccco1)Cc1ccco1`, for which the Potency result is “inactive”.

On to `COc1ccc(CC(=O)NCCc2sc3nc(-c4ccc(OC)cc4)nn3c2C)cc1`, for which the Potency result was “inactive”.

As for `Cc1cc(Br)ccc1NC(=O)Cn1cnc2sc(C)c(S(=O)(=O)N3CCN(C)CC3)c2c1=O`, the Potency entry was “inactive”.

Consider `COc1ccccc1CN1CCC(CNC(=O)c2cnn(-c3ccccc3Cl)c2C2CCN(C(=O)OC(C)(C)C)CC2)CC1`, for which the Potency entry was “inactive”.

As to `c1ccc(Nc2n[nH]nc2-c2ccccc2)cc1`, the Potency was 12.6 µM (active).

For `COc1ccc(NC(=O)C(c2ccncc2)n2c(=O)c(-c3cc4ccccc4[nH]3)nc3ccccc32)cc1` (stereo not given), the Potency was 17.8 µM (active).

For `Cc1cc(O)cc(O)c1C(=O)Cc1cnn(-c2ccccc2)c1`, the Potency is 8.91 µM (active).

Turning to `CS(=O)(=O)N(CC(=O)N1CCN(c2cccc(Cl)c2)CC1)c1ccccc1`, the Potency entry was “inactive”.

`COc1ccccc1N1CCN(c2ncnc3onc(-c4cccc(Cl)c4)c23)CC1`: the Potency entry was “inactive”.

Take `CC(=O)OC1=C(C(C)=O)N(Cc2ccccc2)S(=O)(=O)c2ccccc21`: the Potency is 35.5 µM (active).

On to `COc1ccccc1N1CCN(c2ncnc3sc(C)c(-c4ccccc4)c23)CC1`, for which the Potency was 17.8 µM (active).

Regarding `O=C(Nc1ccc(C(=O)OCc2cc(=O)n3nc(C4CC4)sc3n2)cc1)c1ccc(F)cc1`, the Potency result was “inactive”.

For `O=S1(=O)CCOC[C@H](Cc2ccccc2)N1Cc1ccccc1Br`, the Potency result is “inactive”.

Consider `CCOC(=O)c1cnc(SCC(=O)Nc2cccc(OC)c2)nc1N`, for which the Potency result was “inactive”.

Consider `NC(=O)C1CCN(C(=O)c2ccc(F)c(S(=O)(=O)N3CCOCC3)c2)CC1`, for which the Potency entry was “inactive”.

In the case of `O=C(Oc1ccccc1)Oc1ccc2c(c1)oc(=O)c1ccccc12`, the Potency result was “inactive”.

Consider `COc1ccc(-c2nc(SCC(=O)N3CCCCC3C)n[nH]2)cc1` (stereo not given), for which the Potency entry is “inactive”.

Take `CSc1oc(-c2cccs2)nc1S(=O)(=O)c1ccc(Br)cc1`: the Potency entry is “inactive”.
